Source: PubChem (National Center for Advancing Translational Sciences (NCATS))
Only some compounds are listed: those with a hit (about 19% of all), similar ones and a draw of the others.
IL-1B inflam inh – qHTS for Inhibitors of Inflammasome Signaling: IL-1-beta AlphaLISA Primary Screen | 360,000 compounds, 4.7% hits | AID 743279, 2014 | THP-1 LPS/ATP IL-1B secretion, AlphaLISA, 16 h; stronger effect = lower value | activity change, % at 57.5 µM; in the data active = activity change below about -50%; inconclusive = mostly about -30% to -49%
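THP-1 cells pretreated 1 hr with compounds (up to 57.5 uM final), then stimulated with LPS (250 ng/mL final) plus ATP (1.25 mM final); secreted IL-1B measured by AlphaLISA after 16 hr, decreased signal indicating inhibition.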
HT1080NT lethal – qHTS for induction of synthetic lethality in tumor cells producing 2HG: qHTS for the HT-1080-NT fibrosarcoma cell line | HT-1080-NT fibrosarcoma viability, CellTiter-Glo ATP luminescence, 48 h | Potency, µM (doses to about 46.1 µM), inactives show at the top dose activity, negative = less viability, actives largely listed as cytotoxic | 360,000 compounds, 1.6% hits;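 also: NT is the 2HG producing partner of a matched IDH1 knockdown line; potency is read from the fitted curve at half-maximal effect; 0% = DMSO-treated cells and -100% = media-only wells without cells; nearly all actives have a fitted effect of over 55% in size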
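HT-1080-NT fibrosarcoma cells (2HG-overproducing), 750 cells/well in RPMI with 5% FBS, dosed after 2 h and incubated 48 h at 37C. CellTiter-Glo luminescence normalized to DMSO and no-cell wells; concentration-response curves fitted and classed.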
TDP1 cell CPT – qHTS for Inhibitors of human tyrosyl-DNA phosphodiesterase 1 (TDP1): qHTS in cells in presence of CPT | chicken DT40 Tdp1-/-;hTDP1 cells + 20 nM CPT, ATP luminescence, 48 h | Potency, µM (titrated, usually from 46.2 µM), without a hit: at the top dose activity change, negative = growth inhibition, usual class: inhibitors | 420,000 compounds, 12% hits; also: potency is read from the fitted curve at half-maximal effect; nearly all actives have a fitted effect of over 55% in size
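Chicken DT40 Tdp1-/- cells complemented with human TDP1, 400 cells/well, exposed to compounds plus 20 nM camptothecin for at least 48 h at 37 C; viability read as ATP content by CellTiter-Glo luminescence.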
HT1080 IDH1KD tx – qHTS for induction of synthetic lethality in tumor cells producing 2HG: qHTS for the HT-1080-IDH1KD cell line | HT-1080 IDH1 knockdown viability, ATP luminescence, 48 h | 360,000 compounds, 2% hits | Potency, µM (series often up to 46.1 µM), for inactives: top-dose activity, negative = toxicity, hits mostly cytotoxic;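 also: potency is read from the fitted curve at half-maximal effect; 0% = DMSO wells and -100% = cell-free medium wells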
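In this qHTS, HT-1080 cells depleted of IDH1 are exposed for 48 h at 37 °C to compound titrations. Toxicity is scored from CellTiter-Glo luminescence, with DMSO as full viability and medium alone as none.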
DT40 TDP1 no CPT – qHTS for Inhibitors of human tyrosyl-DNA phosphodiesterase 1 (TDP1): qHTS in cells in absence of CPT | DT40 Tdp1-/- hTDP1 cells, no CPT, ATP luminescence, 48 h | Potency, µM (doses to about 46.2 µM), for inactives: top-dose activity change, negative = growth inhibition, actives largely listed as inhibitors | 420,000 compounds, 15% hits; also: potency is read from the fitted curve at half-maximal effect; nearly all actives have a fitted effect of over 55% in size
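Growth kinetics read by CellTiter-Glo luminescence after ≥48 hr at 37 °C. Cells: DT40 Tdp1-/- stably carrying human TDP1, 400 per well, compound exposure in the absence of CPT (DMSO vehicle).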
Numbers without * were called inactive; ? = inconclusive; nt = no result given; [ ] = another dose, or the depositor's remark. Unless noted, calls follow the shape of the dose curve; as a rule, active = well fitted curve in the direction sought with a large enough effect; inconclusive = small, poorly fitted or top-dose-only effect, or another doubt; inactive = no such curve, though single readings can be large; an effect the other way counts as inactive or inconclusive. Unless noted, % is scaled to controls: 0 for no effect and ±100 for the full control effect.

SMILES	IL-1B inflam inh	HT1080NT lethal	TDP1 cell CPT	HT1080 IDH1KD tx	DT40 TDP1 no CPT
Oc1ccc(/C=N/N(c2ccccc2)c2ccccc2)cc1O	-23	-8%	10µM*	?	?
O=C1N/C(=C\c2ccccc2)c2ccccc21	34	?	21µM*	?	23µM*
COCCn1c(SCC(=O)N2CCc3ccccc3C2)nc2cc(Cl)ccc2c1=O	-76*	10%	?	25%	15µM*
COc1ccc(C)cc1NC(=O)c1ccc(NS(=O)(=O)c2cccs2)cc1	-3	-5%	10%	-9%	-2%
COc1ccc(Nc2nc3cc(-c4ccsc4)sc3c(=O)n2C)cc1OC	14	-21%	13µM*	-20%	?
Fc1ccc(NC(=S)N2CCOCC2)c(F)c1	4	4%	0%	10%	14%
Cc1ccc2cc(CN(Cc3ccco3)C(=O)c3cccs3)c(=O)[nH]c2c1	30	4.6µM*	2.9µM*	5.8µM*	3.7µM*
COCCN(C(=O)COC(=O)c1ccc2c(c1)OCO2)c1c(N)n(Cc2ccccc2)c(=O)[nH]c1=O	-10	8%	-7%	7%	-11%
CCc1nnc(NC(=O)c2ccc3c(=O)n4c(nc3c2)CCC4)s1	-2	1%	-28%	-2%	?
O=C(Cc1cccs1)Nc1nnc(SCc2ccc(C(F)(F)F)cc2)s1	21	-15%	15µM*	-2%	?
COc1cc(-c2csc(NC3CCCCC3)n2)cc(OC)c1OC	-80*	-18%	?	-11%	?
CC(CCc1ccc(O)cc1)NC(c1ccccc1)c1ccc(Cl)cc1 (stereo not drawn)	-100*	10µM*	?	7.3µM*	?
Nc1ccc2oc(-c3ccc4nc[nH]c4c3)nc2c1	-20	-3%	21µM*	-15%	10µM*
O=C(NC1CCS(=O)(=O)C1)c1cccc(S(=O)(=O)N2CCCC2)c1 (stereo not drawn)	11	12%	9%	9%	-19%
Cc1ccc(C(=O)c2cc([N+](=O)[O-])ccc2N2CCOCC2)cc1C	0	?	1.5µM*	1.8µM*	0.73µM*
CCOc1ccccc1NC(=O)c1csc(C)c1C	4	29%	-21%	26%	-14%
COc1ccc(-c2ccc3c(c2)C2CC3CCN2C(=O)C(C)(C)C)cc1 (stereo not drawn)	-6	-2%	?	-1%	21µM*
CCC(Cn1nnc2ccccc2c1=O)NC(=O)Nc1ccc(C)cc1C (stereo not drawn)	nt	nt	4%	nt	-14%
CC(C)[C@H](N)c1nnc2n1N=C(c1ccc(Cl)cc1)CS2	12	3%	-7%	0%	0%
CN(C(=O)c1ccc(NC(=O)Cc2ccc(NC(=O)C3CCN(C(=O)C4CCCCC4)CC3)cc2)cc1)C1CC1	-61*	?	?	-18%	?
C=C1Cn2c(nnc2-c2ccc(Cl)cc2)S1	-16	-2%	-2%	4%	-11%
O=P(COc1ccccc1)(c1ccccc1)c1ccccc1	9	-4%	-30%	3%	-27%
COc1ccc(S(=O)(=O)NCCOc2ccccc2)cc1-n1cnnn1	-50*	-4%	-5%	1%	-16%
NC(=O)c1cc(Cc2ccccc2)sc1NC(=O)c1ccco1	-56*	?	?	?	12µM*
COc1cc(-c2oc3cc(O)ccc3c(=O)c2O)ccc1O	nt	nt	21µM*	nt	?
SMILES	IL-1B inflam inh	HT1080NT lethal	TDP1 cell CPT	HT1080 IDH1KD tx	DT40 TDP1 no CPT
C(/Oc1ccccc1)=C1\Nn2c(nnc2-c2cc(-c3ccccc3)n[nH]2)S1	nt	nt	7.1µM*	nt	20µM*
Cc1csc(N(C(=O)Cc2ccccc2F)c2ccccc2)n1	-4	-17%	?	-6%	23µM*
Cc1oc(-c2cc(F)ccc2F)nc1CN1CCC(C(=O)N2CCOCC2)CC1	19	-1%	13%	2%	16%
CCOC(=O)C1=C(C)N(C)C(C)=C(C(=O)OCC)C1c1ccc(Cl)cc1	?	?	?	23µM*	?
CCCCCn1c(=S)[nH]c2cc(C(=O)N3CCN(C(=O)OCC)CC3)ccc2c1=O	55	6%	-23%	15%	?
O=C(/C=C/c1cccc([N+](=O)[O-])c1)c1cccs1	-88*	10µM*	3.7µM*	16µM*	2.3µM*
COc1ccc2[nH]c3c(c2c1)CCN1C(=O)C(CC(=O)NCC24CC5CC(CC(C5)C2)C4)C[C@H](C(=O)N2CCOCC2)[C@@]31C (stereo partly drawn)	?	0%	?	-15%	?
COc1ccc(OC)c(NC(=O)c2cnc(Nc3ccccc3OC)c3ccccc23)c1	-10	?	5.2µM*	?	5.8µM*
COc1cccc(NC(=O)CN2C(=O)COc3ccc(S(=O)(=O)N4CCCCCC4)cc32)c1	-24	-2%	?	-4%	?
CCN(CC)S(=O)(=O)c1ccc(NCc2ccccn2)nc1	-13	6%	-6%	16%	5%
CCN(CC)C(=O)c1[nH]cnc1C(=O)Nc1ccccc1	10	10%	-1%	11%	6%
COc1ccc(CCNC(=O)CN(c2cccc([N+](=O)[O-])c2)S(C)(=O)=O)cc1OC	30	3%	6%	7%	-1%
O=C1CC(N(CCc2ccccc2)C(=S)Nc2ccccc2)C(=O)N1c1ccc(Br)cc1 (stereo not drawn)	-12	16µM*	16µM*	?	18µM*
COc1ccc(C(CCNC(C)c2ccccc2)c2ccc(F)cc2)cc1 (stereo not drawn)	-50*	?	7.3µM*	18µM*	7.3µM*
CCc1ccccc1N(C)C(=O)c1cc2c(Cl)nc3ccc(C)cc3c2s1	nt	nt	?	nt	18µM*
Cc1ccc(S(=O)(=O)N(CCC(=O)NCc2ccccc2F)c2ccccc2)cc1	-21	8%[9.24 µM]	?	1%	?
COc1ccc(CCN2CCCC(CN(C)Cc3cc(OC)ccc3OC)C2)cc1 (stereo not drawn)	?	?	?	-28%	?
COc1ccccc1NC(=O)Cn1nnc(-c2ccccc2NC(=O)c2cccs2)n1	-16	10%	?	19%	21µM*
CCn1c(SCC(=O)NCc2ccco2)nnc1-c1ccc(N(C)C)cc1	nt	nt	-11%	nt	-17%
N#CCC1c2ccccc2CCN1C(=O)Nc1cccc(C(F)(F)F)c1 (stereo not drawn)	-19	13µM*	?	?	?
COc1ccc(-c2nc3cnc(OC)nc3n(-c3ccc(OC)cc3)c2=O)cc1	nt	nt	1.3µM*	nt	0.92µM*
COc1ccc2cc(C)c3nnc(SCC(=O)Nc4nc(-c5ccc(F)cc5)cs4)n3c2c1	8	-6%	21µM*	-4%	23µM*
O=C(Nc1ccnc(-c2ccncc2)n1)C1CC1	35	1%	3%	-3%	-20%
Cc1c(NS(=O)(=O)c2ccc(Cl)c(C(=O)OCC(=O)NCc3ccco3)c2)c(=O)n(-c2ccccc2)n1C	16	14%	?	4%	-16%
